Myeloid diff 2: promotes myeloid progenitor differentiation; 360,000 tested, 1% active; AID 624256; ER-HoxA9 myeloid progenitors, lysozyme-GFP differentiation, flow cytometry; calls only at 10 µM;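 active = normalized GFP-positive differentiation at or above the plate's own cutoff, the solvent-only control mean plus 3 SD; inconclusive = no clear call, values can overlap the other calls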;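 note: cells exposed to compound for four days before flow analysis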
TLR4-MyD88 BLA: TLR4-MyD88 interaction inhibition in cells | O00206+Q99836 | inhibition, % at 8.4 µM | HeLa CL3-4 TLR4/MyD88 BLA complementation, FRET ratio | AID 861 | 200,000 tested, 0.18% active; in the data active = inhibition above about 25%;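 note: 0% = vehicle and 100% = reference inhibitor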
Target sequence (O00206 whole entry, looked up): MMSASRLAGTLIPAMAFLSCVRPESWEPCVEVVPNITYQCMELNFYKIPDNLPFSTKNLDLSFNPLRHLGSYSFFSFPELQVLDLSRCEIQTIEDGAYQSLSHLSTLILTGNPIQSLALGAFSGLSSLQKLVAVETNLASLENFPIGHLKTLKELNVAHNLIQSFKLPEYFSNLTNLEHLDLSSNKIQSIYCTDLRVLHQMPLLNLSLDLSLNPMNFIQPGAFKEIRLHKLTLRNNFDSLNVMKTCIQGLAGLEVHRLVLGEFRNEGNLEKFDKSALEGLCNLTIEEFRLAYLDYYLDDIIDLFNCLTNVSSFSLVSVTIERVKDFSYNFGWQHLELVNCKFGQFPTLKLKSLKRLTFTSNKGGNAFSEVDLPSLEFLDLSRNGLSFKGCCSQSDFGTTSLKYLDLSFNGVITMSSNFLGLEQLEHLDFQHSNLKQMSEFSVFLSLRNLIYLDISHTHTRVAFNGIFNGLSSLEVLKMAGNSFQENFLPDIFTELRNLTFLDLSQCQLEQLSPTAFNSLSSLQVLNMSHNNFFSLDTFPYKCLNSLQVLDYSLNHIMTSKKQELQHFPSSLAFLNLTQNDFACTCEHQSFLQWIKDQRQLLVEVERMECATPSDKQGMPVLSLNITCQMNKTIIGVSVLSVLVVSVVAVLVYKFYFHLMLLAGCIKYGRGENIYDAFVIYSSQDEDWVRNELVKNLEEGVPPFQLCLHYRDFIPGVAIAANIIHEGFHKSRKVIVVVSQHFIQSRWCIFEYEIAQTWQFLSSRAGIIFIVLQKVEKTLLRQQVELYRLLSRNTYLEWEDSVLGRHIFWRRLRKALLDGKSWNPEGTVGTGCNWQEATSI
Target sequence (Q99836 whole entry, looked up): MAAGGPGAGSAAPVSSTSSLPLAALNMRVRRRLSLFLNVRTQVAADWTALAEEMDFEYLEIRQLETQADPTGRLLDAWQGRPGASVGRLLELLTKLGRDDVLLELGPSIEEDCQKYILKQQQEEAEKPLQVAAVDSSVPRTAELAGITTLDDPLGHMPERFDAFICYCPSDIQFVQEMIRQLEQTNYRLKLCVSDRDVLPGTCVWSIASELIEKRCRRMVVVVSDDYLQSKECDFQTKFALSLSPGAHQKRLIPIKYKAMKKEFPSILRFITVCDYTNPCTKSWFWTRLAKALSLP
ABCB6 inh MLPCN: inhibitors of human ABC transporter ABCB6; Q9NP58; K562-ABCB6 porphyrin accumulation, flow cytometry, 1 h; stronger effect = lower value; fluorescence ratio to DMSO, % at 10 µM; 360,000 tested, 0.19% active;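 active = fluorescence ratio to DMSO below 75%, the collection mean minus 3 SD; inconclusive = too few cells collected in the well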;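 note: signal is porphyrin accumulated inside mitochondria; 100% equals median channel fluorescence of DMSO control wells; lower ratio means ABCB6 inhibition with less porphyrin fluorescence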
NOD2 RIPK2 PPI: inhibitors of human NOD2-RIPK2 interaction. 360,000 tested, 0.38% active. O43353. inhibition, % at 4.98 µM. CHO BLA complementation NOD2-RIPK2, CCF4 ratio; in the data active = inhibition above about 21%;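 note: 0% = vehicle only and 100% = reference blocker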
TLR9-MyD88 block: TLR9-MyD88 interaction inhibition. CHO BLA complementation TLR9-MyD88, CCF4 FRET ratio. inhibition, % at 4.98 µM. 340,000 tested, 0.21% active. AID 504734;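 active = inhibition above the mean over all tested compounds plus 3 SD, cut at about 21% in these data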;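 note: 0% = DMSO only wells and 100% = clavulanate BLA inhibitor control wells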
NOD2 RIPK2 conf: confirmation of human NOD2-RIPK2 interaction inhibitors; CHO cells, NOD2-RIPK2 BLA complementation, CCF4 FRET; shares compounds with NOD2 RIPK2 PPI; 1,200 tested, 70% active; inhibition, % at 4.98 µM;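 active = mean inhibition across replicates above a set limit taken from the earlier primary screen, cut at about 21% in these data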;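 note: 0% = DMSO-only wells and the high end = clavulanate BLA-blocked wells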
NOD2 BLA counter: NOD2-RIPK2 counterscreen BLA reporter activity. shares compounds with NOD2 RIPK2 PPI. CHO BLA reporter, CCF4 FRET ratio. inhibition, % at 4.98 µM. 1,200 tested, 57% active;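 active = mean inhibition above the low-control mean inhibition plus three low-control SD, cut at about 11% in these data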;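 note: 0% = DMSO only wells and 100% = clavulanate high control wells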
Active calls of the source: *; i = inactive; ? = inconclusive; . = not tested or not shown; + = active, no number. The list is not random: actives were taken first. Their share in the collection is about 1.7%.

SMILES	Myeloid diff 2	TLR4-MyD88 BLA	ABCB6 inh MLPCN	NOD2 RIPK2 PPI	TLR9-MyD88 block	NOD2 RIPK2 conf	NOD2 BLA counter
C#CCN(C[C@@H]1[C@@H](OC(=O)NCc2ccccc2F)[C@@H](OC(=O)NCc2ccccc2F)Cn2c(=O)ccc(=O)n21)S(=O)(=O)c1ccc(C)cc1	?	.	96	23*	-2	21*	-3
c1ccc(-n2ncc3c(NCc4ccco4)ncnc32)cc1	i	0	85	-11	-1	.	.
O=c1cnn(Cc2ccc(F)cc2)c2ccccc12	i	.	100	1	10	.	.
Cc1ccccc1CS(=O)(=O)c1nnc([C@H](CC(C)C)NC(=O)OC(C)(C)C)o1	.	11	98	26*	0	42*	-5
Cc1ccc(C(=O)N/N=C/c2ccc([N+](=O)[O-])s2)cc1	?	-7	128	15	-5	.	.
O=[N+]([O-])c1ccc(S(=O)(=O)N/N=C/c2ccsc2)cc1	i	.	103	5	-4	.	.
CC(=O)c1ccc(/C=C/c2nc3ccccc3n2C)o1	i	.	96	54*	.	68*	70*
Cc1ccc(C(=O)/C=C/c2cn(CN3CCN(C)CC3)c3ccccc23)cc1	i	23	100	24*	10	26*	38*
O=C(COC(=O)c1cccc(F)c1)Nc1cccc(S(=O)(=O)N2CCCCC2)c1	i	.	103	-2	-6	.	.
O=C1NC(Cc2ccccc2)C(=O)N1Cc1cc([N+](=O)[O-])cc2c1OCOC2 (centres undefined)	i	-7	97	-5	-1	.	.
COc1nn(-c2ccccc2)c(=O)c(Cl)c1Cl	?	.	111	27*	-13	27*	6
O=[N+]([O-])c1ccc(Sc2ccncn2)c([N+](=O)[O-])c1	?	.	95	24*	12	23*	-1
CC(C)(C)NC(=O)C(c1ccncc1)n1c(=O)c(-c2cc3ccccc3[nH]2)nc2ccccc21 (centres undefined)	i	.	.	49*	.	48*	68*
CCOc1ccc(-c2cccc(NS(=O)(=O)c3ccc([N+](=O)[O-])cc3)c2)nn1	i	.	100	0	-7	.	.
O=C(Nc1ccc(S(=O)(=O)Nc2ncccn2)cc1)c1ccc(N2CCCC2=O)cc1	i	.	102	-11	-9	.	.
Fc1cccc(Nc2c3c(nc4ccccc24)CCC3)c1	i	.	98	22*	-7	5	-1
CC(=O)/C(=N\Nc1ccccc1Cl)Sc1cccc2cccnc12	i	-21	100	-2	-1	.	.
O=C(O)c1cc(Cl)ccc1-c1ccc(/C=C/c2cc(C(F)(F)F)[nH]c(=O)n2)o1	i	16	104	23*	19	33*	42*
CCCn1cc(SCC(=O)NC2CCCC2)c2ccccc21	i	.	95	-3	-9	.	.
COc1cc2c(cc1OC)C(C)N(CCc1ccc(Cl)cc1)CC2 (centres undefined)	i	.	98	0	.	.	.
CCOc1ccc(CNC(=O)CCc2cn(C)c3ccccc23)cc1OC	i	1	97	37*	9	-2	-1
CCOc1ccc(C(=O)NCC(c2cccs2)N(C)C)cc1OCC (centres undefined)	i	-6	103	-7	14	.	.
C=C1C(=O)[C@]23C[C@H]1CCC2[C@@]1(C)C(C[C@@H]3O)[C@](C)(C(=O)OC)CC[C@@H]1O (some centres undefined)	?	.	111	77*	.	67*	10
COC(=O)C=C1CCC2C3CCC4=CC(=O)CCC4(C)C3C(=O)CC12C (centres undefined)	i	.	100	-1	3	.	.
O=C(NC1CCCCC1)C(c1ccc(C(F)(F)F)cc1)n1c(=O)c(-c2cc3ccccc3[nH]2)nc2ccccc21 (centres undefined)	i	.	.	41*	.	36*	66*
SMILES	Myeloid diff 2	TLR4-MyD88 BLA	ABCB6 inh MLPCN	NOD2 RIPK2 PPI	TLR9-MyD88 block	NOD2 RIPK2 conf	NOD2 BLA counter
Cc1c(C(=O)N2CCCC2)oc2c1-c1[nH]ncc1CC2	i	-9	98	21*	0	4	0
Cc1cc(/C=C2/C(=O)N(C)C(=S)N2C)ccc1N1CCCC1	i	-8	444	1	2	.	.
CCOC(=O)c1ccc(NC(=O)C(=O)NCc2ccco2)cc1	i	0	93	4	8	.	.
CC(=O)OC1CCC2(C)C(CCC3C4CC=C(C(C)=O)C4(C)OC(=O)CC32)C1 (centres undefined)	?	.	98	39*	-2	39*	-3
CC(C)C[C@H](NC(=O)OC(C)(C)C)c1n[nH]c(=S)n1N	i	15	100	-2	-1	.	.
CC(C)(C)NC(=O)C(c1cc2ccccc2o1)n1c(=O)c(-c2cc3ccccc3[nH]2)nc2ccccc21 (centres undefined)	i	.	.	50*	.	46*	70*
C=CCCCCCCCCc1nc(SCC(C)=O)n[nH]1	i	.	101	-17	7	.	.
CC1CCN(Cc2cc(=O)oc3cc(O)c(Cl)cc23)CC1	i	.	99	31*	7	32*	49*
CCOC(=O)C1=C(N)n2c(s/c(=C\c3cccs3)c2=O)=C(C(=O)OCC)C1c1cccs1 (centres undefined)	?	-3	94	27*	1	11	4
CCCCCOc1ccc(Br)cc1/C(C)=N/NC1=NCCN1	?	5	85	23*	9	22*	-2
O=S(=O)(Nc1ccc(C(O)(C(F)(F)F)C(F)(F)F)cc1)c1ccc(Cl)c2nonc12	i	.	131	29*	.	32*	4
CC(C)(C)C(=O)Cn1ncc(Cl)c(Cl)c1=O	i	13	127	7	19	.	.
Cc1sc2nc(CSc3nnc(Cc4cccs4)n3C3CCCCC3)[nH]c(=O)c2c1C	i	-4	99	-2	1	.	.
COc1ccc(/C=C2/Sc3ccc(C(=O)NCCN4CCCCCC4)cc3NC2=O)cc1	?	.	98	24*	2	17	10

Screening data (PubChem)
